# Experimental data taken from PubChem BioAssay AID2401 (Southern Research Specialized Biocontainment Screening …, 2010).
# The whole screen tested about 2,200 compounds, of which about 530 (24%) were called active.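 How the source made its calls: active means inhibition above a set limit at one or more concentrations of the dose series; inactive means inhibition under that limit at every dose.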 The list is a sample of the results. Results with a measured potency or affinity are listed apart.
# Test: S. Typhimurium nonspecific reporter signal inhibition – Salmonella Typhimurium, GFP fluorescence, counter-screen for PhoP regulon inhibitor project, dose response (AID 2401);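 further: S. typhimurium with Mg-insensitive nmpC-GFP reporter grown at 10 µM Mg2+; drop in reporter fluorescence reflects general culture growth inhibition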
# Details: 4 h; series mostly up to 150 µM
row,Structure (SMILES),outcome
1,c1ccc(Nc2nc3ccccc3[nH]2)nc1,inactive
2,CC(=O)Nc1cccc(-c2csc(Nc3ccccn3)n2)c1,inactive
3,Clc1ccc(Cn2ncc3c(NCc4ccco4)ncnc32)c(Cl)c1,inactive
4,Cc1nc2cc(NC(=O)N3CCN(c4ccccn4)CC3)ccc2o1,inactive
5,CC(C)N(Cc1nc(-c2ccccc2)no1)C(=O)CN(C)S(=O)(=O)c1ccccc1,inactive
6,COc1ccccc1NCCC(=O)OCC(=O)NC1CCCCCC1,inactive
7,Cc1ccc(NC(=O)CO/N=C(\N)c2nonc2N)cc1,inactive
8,O=c1cc(CSc2nc(NCc3ccccc3)c3ccccc3n2)nc2ccc(Cl)cn12,inactive
9,N/C(=N\OC(=O)N1c2ccccc2Sc2ccccc21)c1ccccc1,inactive
10,Cc1cc(C)cc(OC(=O)CS(=O)c2ccc(C(F)(F)F)cc2[N+](=O)[O-])c1 (centres undefined),inactive
11,CCCOc1ccc(/C=N/O)cc1,inactive
12,C=C(C)C1Cc2cc3ccc(=O)oc3cc2O1 (centres undefined),inactive
13,CCOc1cc(C2Nc3cccc4cccc(c34)N2)ccc1O,inactive
14,CC(=O)N/N=C/c1ccc(OCCOc2ccc(Br)cc2)cc1,inactive
15,COC(=O)CCC(=O)Nc1ccc(OC)cc1,inactive
16,COc1cccc(-n2c(SCc3cc(=O)oc4cc(O)c(O)cc34)nc3ccccc3c2=O)c1,inactive
17,O=C(Cn1cnc2scc(-c3ccccc3)c2c1=O)N1CCOCC1,inactive
18,COc1ccccc1Nc1nc(-c2c(C)[nH]c3ccccc23)cs1,inactive
19,N#Cc1c(N)n[nH]c1-c1cc2c([nH]1)CCCC2,inactive
20,Cc1ccc(CNC(=O)Nc2cccs2)cc1,inactive
21,CCc1cccc2c(C#N)cn(CC(=O)NCCOC)c12,inactive
22,Cc1nc(N2CCN(Cc3ccccc3)CC2)nc2c1C(=O)CC(C)C2 (centres undefined),inactive
23,Cc1cc(C)n(-c2ccc(C(=O)OCC(=O)Nc3ccc([N+](=O)[O-])cc3)cc2)n1,inactive

row,Structure (SMILES),outcome
1,O=C(OCCN1C(=O)c2ccccc2C1=O)c1ccc(S(=O)(=O)N2CCCCCC2)cc1,inactive
2,COc1ccc(/C=C2\CN(Cc3ccccc3)C/C(=C\c3ccc(OC)cc3)C2=O)cc1,inactive
3,COc1cccc(C=NCC(C)N=Cc2cccc(OC)c2O)c1O (centres undefined),inactive
4,N/C(=N\OC(=O)Nc1ccc(Cl)cc1)c1ncc(C(F)(F)F)cc1Cl,inactive
5,Cn1c(CO)cnc1SCc1ccc([N+](=O)[O-])cc1,inactive
6,Cc1nn(-c2ccccc2)c2sc(-c3n[nH]c(=S)o3)cc12,inactive
7,COc1ccc(C(=O)NC(=S)NCc2ccc(-c3nc4ccccc4o3)cc2)cc1OC,inactive
8,O=C1NC(c2ccc3c(c2)OCO3)Oc2ccccc21 (centres undefined),inactive
9,O=C(O)CCC(=O)NCC1OCCc2ccccc21 (centres undefined),inactive
10,C=CCNc1nnc(Cl)c2ccccc12,inactive
11,CCCCCCCCOC(=O)C1=C(C)Nc2nnnn2C1c1cccs1 (centres undefined),inactive
12,CCOC(=O)c1c(/N=C/c2ccc(O)cc2O)sc2c1CCC2,inactive
13,O=C(c1ccc(Cl)cc1Cl)C1(n2cncn2)Oc2ccccc2C1O (centres undefined),inactive
14,O=C(CCN1CCN(c2ccc(F)cc2)CC1)Nc1ccccc1F,inactive
15,Cc1sc(NC(=O)c2ccco2)c(CN2CCN(c3ccc(F)cc3)CC2)c1C,inactive
16,CCOC(=O)c1cc2sc(C)cc2n1CC(=O)NCc1ccc(F)cc1,inactive
17,CC(C(=O)Nc1cc([N+](=O)[O-])ccc1Cl)N1CCN(c2ccccc2O)CC1 (centres undefined),inactive
18,CC(C)NC(=O)/C(=N\O)c1ccccc1,inactive
19,CCOC(=O)C(/C=C(\C#N)C(=O)OCC)=C(/N)N1CCN(c2c(C)cccc2C)CC1,inactive
20,O=[N+]([O-])c1ccc(NCCCNS(=O)(=O)c2ccccc2)c(Cl)c1,inactive
21,O=S(=O)(Nc1cc(Sc2ncn[nH]2)c(O)c2ccccc12)c1ccccc1,inactive
22,Nc1c(-c2ccccc2)cnn1-c1cccc([N+](=O)[O-])c1,inactive
23,CCC(Sc1ncccc1C(=O)OC(C)C)C(=O)N1CCOCC1 (centres undefined),inactive

row,Structure (SMILES),outcome
1,Cc1ccc(C)n1-c1cc(S(=O)(=O)N2CCOCC2)ccc1N1CCCC1,inactive
2,Cc1cc(Nc2ccccc2F)n2ncnc2n1,inactive
3,N#Cc1ccc(CSc2nnc(-c3ccncc3)n2CCc2ccccc2)cc1,inactive
4,C/C(=N\NC(=O)c1ccccc1)c1ccc2c(c1)OCO2,inactive
5,O=C(NN=C1CCN(Cc2ccccc2)CC1)c1cc2ccccc2cc1O,inactive
6,CN(C(=S)Nc1ccc(Oc2ccccc2)cc1)c1ccc(O)cc1,inactive
7,CC(C)Cn1c(-c2ccccc2)nc2ccccc2c1=O,inactive
8,COC(=O)c1c(C(=O)OC)c(-c2cccc(C)c2)n2c1CS(=O)(=O)C2,inactive
9,NC(=NCCc1c[nH]c2ccccc12)NC(=O)c1ccc(F)cc1,inactive
10,CC1CCN(c2ccc(NC(=S)NC(=O)c3ccc(-c4cccc([N+](=O)[O-])c4)o3)cc2)CC1,inactive
11,CCOc1ccc(-c2noc(CCCC(N)=O)n2)cc1OC,inactive
12,O=C(CNC(=O)c1ccco1)OCC(=O)c1ccc2c(c1)CCCC2,inactive
13,C/C(=N\n1nnnc1Nc1ccccc1)c1ccc(N)cc1,inactive
14,COc1ccc(NC(=O)CSc2nc(C)cs2)cc1OC,inactive
15,Cc1cc(NC(=O)c2cnn3cccnc23)no1,inactive
16,c1ccc(CCNc2nc3ccccc3s2)cc1,inactive
17,COc1ccc(-c2ccc(-c3noc(-c4cccs4)n3)c(OC)n2)cc1,inactive
18,COc1ccc(NC(C)C(=O)Nc2ccc(C(C)(C)C)cc2)cc1Cl (centres undefined),inactive
19,CC1CCCCN1CCNS(=O)(=O)c1ccc2c(c1)oc(=O)n2C (centres undefined),inactive
20,Cc1ccccc1-n1nnnc1Sc1nnnn1-c1ccccc1,inactive
21,C=CCn1c(SCc2c(C(=O)OC)sc(N)c2C(=O)OC)nnc1-c1ccc(Cl)cc1,inactive
22,CSCCC(NC(=O)c1cccc(C)c1)C(=O)OCC(=O)NC(=O)c1cccn1C (centres undefined),inactive
23,COc1ccc(-c2cc(C(=O)O)[nH]n2)cc1OC,inactive

row,Structure (SMILES),outcome
1,O=C(O)CCc1nn2c3ccccc3n(CC(=O)c3ccccc3)c2nc1=O,inactive
2,COc1ccccc1/C=C1\CCCC2=C1Nc1nnnn1C2c1ccccc1OC (centres undefined),inactive
3,CCN(CC(=O)N1CCN(Cc2ccccc2)CC1)S(=O)(=O)c1ccc(F)cc1,inactive
4,S=C(Nc1cccc(Cl)c1)Nc1cccc2cnccc12,inactive
5,S=C(NCc1cccnc1)Nc1ccc(Cl)cc1,inactive
6,CSC(=NS(=O)(=O)c1ccccc1)SC,inactive
7,CCN(CC)c1ccc(/C=C(\C#N)C(=O)NCc2ccco2)cc1,inactive
8,CCOC(=O)C1=C(C)NC(=O)NC1c1c(OCC(=O)N2CCCCC2)ccc2ccccc12 (centres undefined),inactive
9,O=C(NCCSCc1ccccc1)c1ccc(F)cc1,inactive
10,CCOc1ccc(-c2nnc(NC(=O)CCCOc3cccc(C)c3)o2)cc1,inactive
11,COc1ccc(Br)cc1C(=O)NCc1cccnc1,inactive
12,C=CCNc1sc(C(=O)c2ccc(C)cc2)c(N)c1C#N,inactive
13,Cc1ccc(C(=O)NCC(=O)OCC(=O)N2CCCc3ccccc32)cc1,inactive
14,CCC(OC(=O)C(NC(=O)c1ccccc1)c1ccccc1)C(=O)Nc1cc(C)on1 (centres undefined),inactive
15,COc1ccc(-c2nnc(SCC(=O)NCc3ccco3)o2)cc1,inactive
16,CCn1c(SCC(=O)N2CCCCC2)nc(O)cc1=O,inactive
17,CC(=O)N1C(=O)C2(C(C#N)=C(N)Oc3c2c(C)nn3-c2ccccc2)c2ccccc21 (centres undefined),inactive
18,Oc1ccc(N2CCN(Cc3ccc(OCCCN4CCCCC4)cc3)CC2)cc1,inactive
19,O=C(COC(=O)/C=C/c1ccco1)Nc1cccc([N+](=O)[O-])c1,inactive
20,CCc1c(C)c2cc(Cl)c(O)c(CN(C)C)c2oc1=O,inactive
21,Cc1[nH]c2ccccc2c1/C=N/Nc1ccc(F)cc1F,inactive
22,COc1ccc(-c2[nH]ncc2/C=C(\C#N)C(=O)NC2CC2)cc1,inactive
23,N#Cc1nc(Cc2cccc3ccccc23)oc1NCCCN1CCOCC1,inactive

row,Structure (SMILES),outcome
1,CCCSc1ncc(Cl)c(C(=O)Nc2ccc(S(=O)(=O)N3CC(C)OC(C)C3)cc2)n1 (centres undefined),inactive
2,CCn1nc(C(=O)NCc2ccco2)c(Cl)c1Cl,inactive
3,CCN(CC)Cc1c[nH]c2c(C(=O)OC)cccc12,inactive
4,Cc1ccccc1Cn1nc(C)c(NC(=O)c2noc3c2CCc2ccccc2-3)c1C,inactive
5,c1nc(N2CCC3(CC2)OCCO3)c2c3c(sc2n1)CCCC3,inactive
6,COc1ccccc1Nc1nc(NCc2ccco2)c2ccccc2n1,inactive
7,COCCSc1ccccc1C(=O)NCC1CCCO1 (centres undefined),inactive
8,CCCOc1ccc(C2NC(=S)NC(c3ccccc3)=C2C(=O)Nc2ccc(C)cc2)cc1OC (centres undefined),inactive
9,N#Cc1nc(-c2cccs2)oc1NCCCN1CCOCC1,inactive
10,COc1ccc(C)cc1NC(=O)C(Sc1nnc(-c2ccncc2)n1-c1ccc(Cl)cc1)c1ccccc1 (centres undefined),inactive
11,Cc1ccc(/C=N/NC(=O)Cn2cnc3ccccc32)o1,inactive
12,COc1ccc(OC)c(/C=N/NC(=O)Cc2nc3ccccc3[nH]2)c1,inactive
13,C=CCn1c(SCCOc2ccc(OC)cc2)nnc1C(C)NC(=O)c1ccc(OC)cc1 (centres undefined),inactive
14,O=C(CSCc1nc2ccccc2[nH]1)Nc1ccc2ccccc2c1,inactive
15,CC(Cl)C(=O)NNc1cccc(Cl)n1 (centres undefined),inactive
16,O=S(=O)(c1ccc2c(c1)OCCO2)N1CCN(c2cccc(Cl)c2)CC1,inactive
17,O=C(CSc1ncn[nH]1)Nc1cccc2ccccc12,inactive
18,COc1ccc(Oc2ccccc2/C=N/O)cc1,inactive
19,CCCNC(=O)CN(C1CCCCC1)S(C)(=O)=O,inactive
20,Cc1nnc(SC(C)C(=O)Nc2ccc(S(=O)(=O)N3CCCCCC3)cc2)s1 (centres undefined),inactive
21,O=S(=O)(/N=C(/Nc1cccc2ccccc12)c1ccccc1)c1cccs1,inactive
22,COc1ccc(-c2ccccc2)cc1NCc1ccccc1C,inactive
